Screening data: PubChem, Broad Institute
aSyn UTR act: Activators via SNCA 5'UTR binding, MLPCN. alpha-synuclein 5'UTR reporter, activators screen. activity score, % (tested at 7.5 µM), hits read low. hit rate 7.1% among 300,000. AID 1814; in the data active = activity score below about -60%
Starred values were filed as active, the others as inactive. This is one part of a sample in which hits are shown more often than they occur.

Screening COc1cc(-c2noc(C)c2C#Cc2ccccn2)cc(OC)c1OC returned aSyn UTR act 85.8.
For Cc1ccc(Cn2ccc(=O)c(OCc3ccccc3)c2C)cc1 the results were aSyn UTR act -109.5*.
`O=C(NC1CC1)c1cccc(Nc2ccc(-c3ccc4c(c3)OCCO4)nn2)c1` gave aSyn UTR act -144.9*.
Cc1cc(OCC(=O)N2CCOCC2)ccc1[N+](=O)[O-] was read as aSyn UTR act -75.7*.
Cn1c(SCc2ccc(F)cc2)nnc1-c1ccccn1 was read as aSyn UTR act -168.4*.
`Cc1nc(C)c(-c2csc(Nc3ccccn3)n2)s1` gave aSyn UTR act -84.7*.
`O=C(Nc1ccc2c(c1)OCCO2)c1ccc(Cl)c(S(=O)(=O)N2CCOCC2)c1` gave aSyn UTR act -66.7*.
C/C(=C\C(=O)c1ccc(C)o1)Nc1ccc2c(c1)OCO2 was read as aSyn UTR act -170.3*.
CCc1nc2ccc(C(=O)NC3CCC(C)CC3)cc2nc1CC (stereo unspecified) was read as aSyn UTR act -85.8*.
Screening Nc1c(-c2ccc3c(c2)OCCO3)oc2ccccc2c1=O returned aSyn UTR act -144.6*.
`COc1cccc2cc(-c3cn4ccc(C)cc4n3)c(=O)oc12` gave aSyn UTR act -87.8*.
For CCOC(=O)c1ccc(-c2ccc3c(c2)CCC3)nc1C the results were aSyn UTR act -99.1*.
For CCC(C)NC(=O)c1cc(Sc2nnc(C)s2)nc2ccccc12 (stereo unspecified) the results were aSyn UTR act -66.6*.
For COc1ccc(C(=O)OCCc2ccc(O)cc2)cc1 the results were aSyn UTR act -179.0*.
Cc1cnc(NC(=O)CC(C)c2ccccc2)s1 (stereo unspecified) was read as aSyn UTR act -196.5*.
Screening COc1cccc(OCc2cc(C(=O)NC3CCOCC3)no2)c1 returned aSyn UTR act -138.7*.
For O=C(Nc1cccs1)Nc1ccc(Br)cc1F the results were aSyn UTR act -184.7*.
For Cc1ccc(OCC(=O)c2ccc3c(c2)CCCC3)cc1C the results were aSyn UTR act -84.0*.
For CC(=O)Nc1cccc(NC(=O)CSc2ncc(-c3ccccc3)[nH]2)c1 the results were aSyn UTR act -80.1*.
O=C(O)CCSc1ncnc2sc(-c3ccccc3)cc12 was read as aSyn UTR act 88.2.
`COc1ccc(C(=O)N2CCc3ccc(NC(=O)c4ccccn4)cc3C2)cc1F` gave aSyn UTR act -101.2*.
Screening Cc1ccnc(N2CCN(C(=O)CSc3nc4ccccc4nc3N3CCC(C)CC3)CC2)c1 returned aSyn UTR act -79.9*.
`c1ccc(-c2onc3cc4c(cc23)OCCO4)cc1` gave aSyn UTR act -167.1*.
`O=C(/C=C/c1ccco1)Nc1ccc2c(c1)OCO2` gave aSyn UTR act -187.7*.
`O=C(NC12CC3CC(CC(C3)C1)C2)c1ccc([N+](=O)[O-])o1` gave aSyn UTR act -200.0*.
Screening CCOc1ccc(-c2cn3ccccc3n2)cc1[N+](=O)[O-] returned aSyn UTR act -159.9*.
For CC1CCCN(C(=O)CSCC(=O)Nc2nc(-c3cccs3)cs2)C1 (stereo unspecified) the results were aSyn UTR act -75.6*.
Screening Cc1cc(Br)ccc1OCc1nc(-c2cccnc2)no1 returned aSyn UTR act -113.6*.
Screening COc1ccc(-c2nnc(NC(=O)C(C)C)s2)c(OC)c1 returned aSyn UTR act -101.3*.
CCOC(=O)c1sc(NC(=O)c2ccc3ncsc3c2)nc1C was read as aSyn UTR act -89.1*.
Cc1ccc(NC(=O)c2cc(C)on2)cc1 was read as aSyn UTR act -96.2*.
Cc1ccc(N=Cc2sc(O)c3ccccc23)c(C)c1 was read as aSyn UTR act -189.7*.
COc1ccc(O)c(C(=O)C2c3ccccc3C(=O)N2c2ccc(C)cc2)c1 (stereo unspecified) was read as aSyn UTR act -116.2*.
COc1ccc(CNC(=O)Nc2ccccc2)cc1 was read as aSyn UTR act -114.3*.
For O=C(Oc1cccc(/C=N/NC(=O)c2ccccn2)c1)c1ccc([N+](=O)[O-])cc1 the results were aSyn UTR act -100.0*.
Screening CCn1c(/C=C/c2ccccc2)nc2ccccc21 returned aSyn UTR act -157.0*.
`COc1cc(CNc2ccc3c(c2)CCC3)cc(OC)c1O` gave aSyn UTR act -225.8*.
For Cc1nc2cc(NC(=O)c3ccc(Br)s3)ccc2s1 the results were aSyn UTR act -83.3*.
`Cc1ccccc1Cn1ccc(-c2ccc3c(c2)OCO3)n1` gave aSyn UTR act -129.7*.
O=C(NCc1ccccc1)c1cc(-c2cccs2)on1 was read as aSyn UTR act -95.3*.
`Cc1ccc(OCc2ccc(C(=O)O)o2)cc1C` gave aSyn UTR act -188.3*.
Cc1ccc2nc(N(CCN(C)C)C(=O)c3ccc4c(c3)OCCO4)sc2c1 was read as aSyn UTR act -110.3*.
N#Cc1c(-c2ccccc2)c(-c2ccccc2)nn(CC(=O)NNC(=O)Nc2ccccc2)c1=O was read as aSyn UTR act -91.8*.
For CCOc1ccc(N/C=C/C(=O)c2ccc3ccccc3c2)c([N+](=O)[O-])c1 the results were aSyn UTR act -158.5*.
For CC1(C)Cc2nc3nc(SCC(=O)Nc4ccccc4)nc(N)c3cc2CO1 the results were aSyn UTR act -67.5*.
`CC(=O)c1c(C)[nH]c(C(=O)NCCc2ccccc2)c1C` gave aSyn UTR act -102.1*.
Screening Cc1ccc2nc(Cc3ccc(N)cc3)oc2c1 returned aSyn UTR act -108.4*.
Screening COc1cc(C=O)ccc1OCCCOc1ccccc1[N+](=O)[O-] returned aSyn UTR act -95.5*.
`COC(=O)Cc1ccc2oc(-c3cccnc3)nc2c1` gave aSyn UTR act -63.5*.
Screening CSc1ccccc1NC(=O)c1cc(CC(C)C)on1 returned aSyn UTR act -177.8*.
Screening COc1ccccc1/C=C/C(=O)NC(=S)NC(C)C returned aSyn UTR act -93.2*.
`O=C(Nc1ccc(NC(=O)c2cccs2)cn1)c1ccccc1` gave aSyn UTR act -134.1*.
Nc1nn(-c2cccc(F)n2)cc1-c1ccccc1 was read as aSyn UTR act -112.7*.
Screening Cc1cccc(-n2[nH]c3c4c(ccc3c2=O)C(=O)c2ccccc2C4=O)c1 returned aSyn UTR act -62.0*.
C/C(N)=C(/C#N)C(=O)CSc1nnc(Nc2ccccc2)s1 was read as aSyn UTR act -125.0*.
Cc1cc(-c2nc(-c3ccncc3)no2)ccc1[N+](=O)[O-] was read as aSyn UTR act -165.5*.
`CN(C)CC(CCC(CN(C)C)C(O)(c1ccccc1)c1ccccc1)C(O)(c1ccccc1)c1ccccc1` (stereo unspecified) gave aSyn UTR act 101.2.
For Cc1ccc(C(=O)CN2C(=O)NC3(CCCCCC3)C2=O)c(C)c1 the results were aSyn UTR act -131.7*.
CCOC(=O)C(=Cc1ccc(OCc2ccc([N+](=O)[O-])cc2)c(OC)c1)C(=O)OCC was read as aSyn UTR act -267.0*.
CCOC(=O)c1c(C)[nH]c(C(=O)OCC(=O)Nc2sccc2C(N)=O)c1C was read as aSyn UTR act -118.6*.
For N#Cc1cn(-c2ccccc2)nc1-c1ccccc1 the results were aSyn UTR act -78.3*.
O=C(Nc1ccccc1)Nc1ccc(Br)cc1F was read as aSyn UTR act -163.1*.
For COc1cc([N+](=O)[O-])ccc1NC(=S)Nc1cccc(C(=O)O)c1 the results were aSyn UTR act -71.8*.
Screening Cc1[nH]n(-c2ccccc2)c(=O)c1N=Nc1ccc2c(c1)OCCO2 returned aSyn UTR act -220.3*.
Screening COc1nc(-c2ccccc2)ccc1-c1noc(-c2ccco2)n1 returned aSyn UTR act -167.5*.
Cc1ccc(-c2cc(N)n(-c3ccccc3)n2)cc1 was read as aSyn UTR act -115.2*.
`CCOC(=O)c1ccc(NCc2nc3ccccc3n2C)cc1` gave aSyn UTR act -172.2*.
Screening O=C(Cc1sc(Nc2ccccc2)nc1-c1ccccc1)NCc1ccccn1 returned aSyn UTR act -182.4*.
